Results on 20 molecules are retold here after publication PMC9911399, “Two distinct binding modes provide the RNA-binding protein RbFox with extraordinary sequence specificity”.

Changes are numbered by the printed parent chain; changes in the protein carry UniProt numbers. In all, about 16,000 sequences were measured (“ka relative to ugcaugu”: median about 0.0091, highest 2% from about 0.032 on). For the sample, the highest values were picked, then their nearest neighbours and some sequences at random.

T1: RBFOX1 RRM (Homo sapiens, UniProt Q9NWB1 109-208)
T1 sequence: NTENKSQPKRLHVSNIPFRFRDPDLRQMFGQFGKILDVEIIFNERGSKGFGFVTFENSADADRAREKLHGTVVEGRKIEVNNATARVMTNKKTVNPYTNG

B1: UUCGUGC (DNA:RNA)
RNA: GGGAGACCGGAAUUCAGAUUGUCCUUCGUGCUUAAAUCCCGUCGUAGCCACCA
DNA 1: CAATCTGAATTCCGGTCTCCC
DNA 2: TGGTGGCTACGACGGGATT
B2: UGCGUGU (DNA:RNA)
RNA: B1 RNA with U26G, C31U
DNA 1: CAATCTGAATTCCGGTCTCCC
DNA 2: TGGTGGCTACGACGGGATT
B3: CGCGUGC (DNA:RNA)
RNA: B1 RNA with U25C, U26G
DNA 1: CAATCTGAATTCCGGTCTCCC
DNA 2: TGGTGGCTACGACGGGATT
B4: UCCUGCG (DNA:RNA)
RNA: B1 RNA with U26C, G28U, U29G, G30C, C31G
DNA 1: CAATCTGAATTCCGGTCTCCC
DNA 2: TGGTGGCTACGACGGGATT
B5: UGUGUCC (DNA:RNA)
RNA: B1 RNA with U26G, C27U, G30C
DNA 1: CAATCTGAATTCCGGTCTCCC
DNA 2: TGGTGGCTACGACGGGATT
B6: UGCGUUU (DNA:RNA)
RNA: B1 RNA with U26G, G30U, C31U
DNA 1: CAATCTGAATTCCGGTCTCCC
DNA 2: TGGTGGCTACGACGGGATT
B7: UGCUGCG (DNA:RNA)
RNA: B1 RNA with U26G, G28U, U29G, G30C, C31G
DNA 1: CAATCTGAATTCCGGTCTCCC
DNA 2: TGGTGGCTACGACGGGATT
B8: UGCGCGU (DNA:RNA)
RNA: B1 RNA with U26G, U29C, C31U
DNA 1: CAATCTGAATTCCGGTCTCCC
DNA 2: TGGTGGCTACGACGGGATT
B9: UGCGUCC (DNA:RNA)
RNA: B1 RNA with U26G, G30C
DNA 1: CAATCTGAATTCCGGTCTCCC
DNA 2: TGGTGGCTACGACGGGATT
B10: UGCGUGC (DNA:RNA)
RNA: B1 RNA with U26G
DNA 1: CAATCTGAATTCCGGTCTCCC
DNA 2: TGGTGGCTACGACGGGATT
B11: CUGCGUG (DNA:RNA)
RNA: B1 RNA with U25C, C27G, G28C, U29G, G30U, C31G
DNA 1: CAATCTGAATTCCGGTCTCCC
DNA 2: TGGTGGCTACGACGGGATT
B12: UGCGUCG (DNA:RNA)
RNA: B1 RNA with U26G, G30C, C31G
DNA 1: CAATCTGAATTCCGGTCTCCC
DNA 2: TGGTGGCTACGACGGGATT
B13: CCGCACU (DNA:RNA)
RNA: GGGAGACCGGAAUUCAGAUUGUCCCCGCACUUUAAAUCCCGUCGUAGCCACCA
DNA 1: CAATCTGAATTCCGGTCTCCC
DNA 2: TGGTGGCTACGACGGGATT
B14: CGCCCCU (DNA:RNA)
RNA: B13 RNA with C26G, G27C, A29C
DNA 1: CAATCTGAATTCCGGTCTCCC
DNA 2: TGGTGGCTACGACGGGATT
B15: UUCUAAG (DNA:RNA)
RNA: B1 RNA with G28U, U29A, G30A, C31G
DNA 1: CAATCTGAATTCCGGTCTCCC
DNA 2: TGGTGGCTACGACGGGATT
B16: GGUGUGG (DNA:RNA)
RNA: B1 RNA with U25G, U26G, C27U, C31G
DNA 1: CAATCTGAATTCCGGTCTCCC
DNA 2: TGGTGGCTACGACGGGATT
B17: AUUAACU (DNA:RNA)
RNA: B13 RNA with C25A, C26U, G27U, C28A
DNA 1: CAATCTGAATTCCGGTCTCCC
DNA 2: TGGTGGCTACGACGGGATT
B18: GUUCCAG (DNA:RNA)
RNA: B13 RNA with C25G, C26U, G27U, A29C, C30A, U31G
DNA 1: CAATCTGAATTCCGGTCTCCC
DNA 2: TGGTGGCTACGACGGGATT
B19: UAUCCAA (DNA:RNA)
RNA: B13 RNA with C25U, C26A, G27U, A29C, C30A, U31A
DNA 1: CAATCTGAATTCCGGTCTCCC
DNA 2: TGGTGGCTACGACGGGATT
B20: CCACCGU (DNA:RNA)
RNA: B13 RNA with G27A, A29C, C30G
DNA 1: CAATCTGAATTCCGGTCTCCC
DNA 2: TGGTGGCTACGACGGGATT

The target in this assay is T1, RBFOX1 RRM. As to the kind of experiment: EMSA; HiTS-Eq, 1 nM pool, 10 min; buffer printed only for the single-RNA assays: 10 mM Tris pH 7.5, 150 mM NaCl, 3.4 mM EDTA, 0.001% NP-40, 30 C. The conditions noted are these: tags: His6 N-terminal (pET28a); label: 5' 32P. The method in brief: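 Purified RbFox RRM, wild type or mutant, was incubated for 10 min in 50 µL with 1 nM of a 5′-radiolabelled RNA pool carrying 7 randomized nucleotides, whose flanks were annealed to DNA oligonucleotides, over a series of increasing protein concentrations. Unbound RNA was resolved on 8% native PAGE, cut out, reverse-transcribed, barcoded by PCR and sequenced on an Illumina HiSeq 2500. Relative association constants were derived from changes in read counts for each RNA species versus the control reaction and normalised to the cognate motif.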
As for B1, the binding signal was 0.0243 KA relative to UGCAUGU.
As for B2, the figure is 0.0418 KA relative to UGCAUGU; as for B3, 0.0241 KA relative to UGCAUGU.
As for B4, the figure is 0.0166 KA relative to UGCAUGU; as for B5, 0.0226 KA relative to UGCAUGU.
For B6 the value was 0.0236 KA relative to UGCAUGU; for B7, 0.0333 KA relative to UGCAUGU.
For the molecule B8, the binding signal was 0.0288 KA relative to UGCAUGU.
As for B9, the figure is 0.0132 KA relative to UGCAUGU; as for B10, 0.0465 KA relative to UGCAUGU; as for B11, 0.035 KA relative to UGCAUGU.
As for B12, the figure is 0.0236 KA relative to UGCAUGU; as for B13, 0.00621 KA relative to UGCAUGU; as for B14, 0.00718 KA relative to UGCAUGU.
As for B15, the figure is 0.00998 KA relative to UGCAUGU; as for B16, 0.0188 KA relative to UGCAUGU.
On to B17, for which the binding signal is 0.00102 KA relative to UGCAUGU.
For B18 the value was 0.0134 KA relative to UGCAUGU; for B19, 0.00131 KA relative to UGCAUGU.
On to B20, for which the binding signal is 0.0012 KA relative to UGCAUGU.
